Source: PubChem BioAssay AID652058 (Broad Institute, 2013)
Out of some 1,200 compounds screened, about 870 (72%) were called active. About 3% were inconclusive and are not listed.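 Rule for the calls: active = every test run fits a falling curve whose half-maximal concentration is at most twice the top valid dose; inconclusive = runs disagree, or flat 30 to 70% inhibition, or poor fit; inactive = every run inactive: flat, rising or weaker potency.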 The set was probably picked from earlier hits. Only a sample is shown. Potency and affinity values are given separately.

Test: blockers of HIV-1 ZM109 envelope-driven cell-cell fusion – HeLa effector, CEM target cells, luciferase, cherry-pick, dose response (AID 652058)
Details: HeLa Env/CEM cell fusion, 16-24 h; series mostly up to 35 µM

Activity change, negative = inhibition, inactive:
C=CCN1C(=S)CC(c2ccccc2)=Nc2ccccc21
CC1CCCN(C(=O)c2ccc(S(=O)(=O)N3CCC(c4nc5ccccc5s4)CC3)cc2)C1 (centres undefined)
CS(=O)(=O)Nc1ccc2c(c1)[C@H]1C[C@H](CC(=O)NCc3ccc(-c4ccccc4)cc3)O[C@H](CO)[C@H]1O2
CS(=O)(=O)Nc1ccc2c(c1)[C@H]1C[C@H](CC(=O)N3CCc4ccccc4C3)O[C@H](CO)[C@H]1O2
CS(=O)(=O)Nc1ccc2c(c1)[C@@H]1C[C@@H](CC(=O)N3CCc4ccccc4C3)O[C@H](CO)[C@@H]1O2
CCN(c1nc(N)c(C(=O)N=C(N)N)nc1Cl)C(C)C
CCN(CC)CCN(C(=O)c1cc(Cl)sc1Cl)c1nc2cc3c(cc2s1)OCO3
CCC(=O)N(C)C(c1ccccc1Cl)c1nnnn1-c1c(C)cccc1C (centres undefined)
O=C(O)C[C@@H]1C=C[C@H](NC(=O)Nc2ccccc2)[C@H](CO)O1
O=C(O)C[C@@H]1C=C[C@@H](NC(=O)Nc2ccccc2)[C@H](CO)O1
Cc1nc2ccccc2c2oc(C(=O)NCc3ccc4c(c3)OCO4)cc12
O=C(Nc1ccc(Cl)cc1)C1CCCN(C2=NS(=O)(=O)c3ccccc32)C1 (centres undefined)
C[C@H]1CN([C@@H](C)CO)C(=O)Cc2cc(NS(=O)(=O)c3ccccc3)ccc2O[C@@H]1CN(C)Cc1ccc(Cl)c(Cl)c1
COc1cc(-c2c(-c3cc(OC)c(OC)c(OC)c3)noc2C)ccc1F
O=C(Nc1nc(COc2ccccc2)cs1)C12CC3CC(CC(C3)C1)C2
CC1Cc2cc(-c3csc(NC(=O)Cc4cccs4)n3)ccc2N1S(C)(=O)=O (centres undefined)
COCCCn1c(-c2ccc(S(=O)(=O)N3CCOCC3)cc2)csc1=Nc1ccccc1
COc1ccc(S(=O)(=O)n2ccc(-c3ccc(OCCN(C)c4ccccn4)cc3)n2)cc1
O=C(c1ccccc1F)N1CCN(Cc2cccc(Cl)c2)CC1
COc1ccccc1S(=O)(=O)Cc1ccc(C(=O)N2CCN(c3cccc(Cl)c3)CC2)o1
COc1ccc(OCC(=O)Nc2ccccc2N2CCCCC2)cc1
CCOC(=O)C1CCN(C(=O)c2ccc3c(c2)C(=O)N(c2ccccc2C)C3=O)CC1
Cc1cc(Cl)ccc1OCC(=O)NNC(=O)C1CSC2(C)CCC(=O)N12 (centres undefined)
CS(=O)(=O)N1CCN(c2ccccc2NC(=O)C(c2ccccc2)c2ccccc2)CC1
O=C(c1ccc(Cl)s1)N1CCN(c2nc3ccccc3s2)CC1
CCOC(=O)c1cccc(NS(=O)(=O)c2ccc(NC(C)=O)cc2)c1
O=C(Nc1ccc(CN2CCS(=O)(=O)CC2)cc1)c1ccc(C(F)(F)F)cc1
O=C(Nc1cc2c3c(c1)CC(=O)N3CCC2)c1ccc(Cl)cc1
C=CC[n+]1c(-c2ccc(C)cc2)csc1NNC(=O)Nc1ccccc1
Cc1noc(C)c1S(=O)(=O)N(C)C[C@H]1Oc2ccc(NC(=O)Nc3ccccc3)cc2CC(=O)N([C@H](C)CO)C[C@H]1C
N#C/C(=N\Nc1ccc(Cl)cc1)C(=O)c1ccccc1
CN(C(=O)c1cccc(NC(=O)Cc2cccc(NC(=O)C3CCCN(C(=O)C4CCC4)C3)c2)c1)C1CCC1 (centres undefined)
CCCn1c(=S)[nH]c2cc(C(=O)N3CCCC(C(=O)OCC)C3)ccc2c1=O (centres undefined)
COc1ccc(S(=O)(=O)N2CCCCC2)cc1NC(=O)CN(Cc1ccco1)Cc1ccco1
CCc1cc2c(NCc3ccco3)ncnc2s1
O=C(COC(=O)c1ncc(Cl)c(Cl)c1Cl)NCc1cccs1
COc1ccc(-c2cc(=O)oc3c(C)c(O)ccc23)cc1
COc1cccc(S(=O)(=O)N(C)C[C@@H]2Oc3cc(C#CCC(C)C)ccc3S(=O)(=O)N([C@H](C)CO)C[C@@H]2C)c1
COc1cccc(S(=O)(=O)N(C)C[C@H]2Oc3cc(C#CCC(C)C)ccc3S(=O)(=O)N([C@H](C)CO)C[C@H]2C)c1
COc1ccc(OC)c(-c2cc(C(=O)Nc3c(C)nn(Cc4ccc(Cl)cc4)c3C)no2)c1
CC(Cl)=CCn1c(NCCc2ccccc2)nc2c1c(=O)n(C)c(=O)n2C
C[C@@H]1CN([C@@H](C)CO)C(=O)c2cc(NC(=O)c3ccncc3)ccc2O[C@H]1CN(C)Cc1ccncc1
C[C@@H]1CN([C@@H](C)CO)C(=O)c2cc(NC(=O)c3ccncc3)ccc2O[C@@H]1CN(C)Cc1ccncc1
CCCCNC(=O)C[C@H]1C[C@@]2(C(=O)OC)C(=C[C@H](C(C)(C)C)O[C@@H]2C)N(Cc2ccc3c(c2)OCO3)C1=O
CC(C)OCCCn1c(=S)[nH]c2ccc(N3CCOCC3)cc2c1=O
COCCn1c(=S)[nH]c2cc(C(=O)N3CCN(Cc4ccc5c(c4)OCO5)CC3)ccc2c1=O
O=S(=O)(c1ccccc1Cl)N1CCCC1c1nc(-c2ccc(Cl)cc2)no1 (centres undefined)
CCS(=O)(=O)N[C@H]1CC[C@@H](CC(=O)NCc2ccc(Cl)cc2)O[C@@H]1CO
O=C(C[C@@H]1C=C[C@@H](NC(=O)Nc2ccc3c(c2)OCO3)[C@H](CO)O1)NCc1ccc(F)cc1
Nc1c(S(=O)(=O)c2ccccc2)cnc2c(-c3ccc(F)cc3)cnn12
COc1ccc(OC)c(NC(=O)COc2ccc3c(c2)CCC3)c1
COc1ccc(S(=O)(=O)NNC(=O)C2Cc3c(ccc4ccccc34)O2)cc1 (centres undefined)
COc1ccc(CCNC(=O)COC(=O)c2cccn2C)cc1
COc1ccc(CCCC(=O)NCCc2ccccc2)c(C)c1
Cc1[nH]nc2c1C1(C(=O)N(Cc3ccc(Cl)cc3)c3ccccc31)C(C#N)=C(N)O2 (centres undefined)
Cc1ccccc1OCCCCn1cnc2ccccc21
Cc1ccc(C(=O)NCc2ccccn2)cc1S(=O)(=O)N1CCCCC1
O=C(Nc1ccncc1)c1ccc(Cl)c(S(=O)(=O)N2CCc3ccccc32)c1
COc1cccc(/C=N/NC(=O)CC2C(=O)NN=C2C)c1O (centres undefined)
CN(C)CC(=O)Nc1ccc2c(c1)[C@H]1C[C@H](CC(=O)NCc3cccc(F)c3)O[C@@H](CO)[C@H]1O2
O=C(C[C@@H]1CC[C@@H](NC(=O)c2ccncc2)[C@H](CO)O1)NCCc1ccncc1
CCCCn1c(CN(C)Cc2ccccc2)nc2c1c(=O)n(C)c(=O)n2C
CC(C)n1c(NCCc2ccccc2)nc2c1c(=O)n(C)c(=O)n2C
CC1CN(S(=O)(=O)c2cc(C(=O)NCCC3=CCCCC3)ccc2Cl)CC(C)O1 (centres undefined)
Cc1cc(C)c(CN2CCN(C(=O)Cn3ccc(NC(=O)OCc4ccccc4)nc3=O)CC2)c(C)c1
CC(c1nc2ccccc2c(=O)[nH]1)N(C)CCOc1ccc(Cl)cc1 (centres undefined)
CNC[C@@H]1Oc2ccc(NS(C)(=O)=O)cc2CC(=O)N([C@H](C)CO)C[C@H]1C
COCC(=O)N(C)C[C@H]1Oc2ncc(Br)cc2C(=O)N([C@H](C)CO)C[C@H]1C
C[C@H]1CN([C@@H](C)CO)C(=O)c2cccc(NC(=O)Nc3ccc(C(F)(F)F)cc3)c2O[C@H]1CN(C)S(=O)(=O)c1ccccc1
O=C(c1cc(COc2cccc(C(F)(F)F)c2)on1)N1CCC(c2ccncc2)CC1
Clc1ccc(-c2noc(CSc3nnc(-c4ccncc4)n3-c3ccccc3)n2)cc1
CC1=C(C(=O)OCc2ccc3c(c2)OCO3)C(c2ccc(F)cc2)NC(=O)N1 (centres undefined)
Cc1nn(C)c(Cl)c1NC(=O)OCc1ccc(Cl)cc1Cl
CCNC(=O)Nc1ccc2c(c1)C(=O)N(C)[C@@H]1CC[C@@H](CC(=O)NCC3CCCCC3)O[C@@H]1CO2
Cc1nn(C)cc1NC(=O)C[C@H]1CC[C@@H]2[C@@H](COc3ccc(NC(=O)C4CCC4)cc3C(=O)N2C)O1
CCNC(=O)C[C@@H]1CC[C@@H]2[C@@H](COc3ccc(NC(=O)Cc4cccs4)cc3C(=O)N2C)O1
CCNC(=O)C[C@H]1CC[C@@H]2[C@@H](COc3ccc(NC(=O)Cc4cccs4)cc3C(=O)N2C)O1
CN(C)CCCNC(=O)[C@H]1[C@H](CO)[C@H]2Cn3c(ccc(C4=CCCC4)c3=O)[C@H]2N1CCC(F)(F)F
CNC[C@H]1Oc2c(NC(=O)Nc3ccc4c(c3)OCO4)cccc2C(=O)N([C@H](C)CO)C[C@@H]1C
C[C@H](CO)N1C[C@H](C)[C@H](CN(C)Cc2ccccc2)Oc2c(NC(=O)Nc3ccc4c(c3)OCO4)cccc2C1=O
C#CCn1c(=O)c2c(ncn2C)n(C)c1=O
COc1cccc(CNC(=O)C[C@@H]2C=C[C@H](NC(=O)C3CCC3)[C@H](CO)O2)c1
Cc1ccc(-c2ccc3c(c2)O[C@H](CN(C)Cc2cccnc2)[C@@H](C)CN([C@H](C)CO)S3(=O)=O)cc1
Cc1ccc(-c2ccc3c(c2)O[C@@H](CN(C)Cc2cccnc2)[C@H](C)CN([C@H](C)CO)S3(=O)=O)cc1
Cc1cc(C)c(CN2CCN(C(=O)Cn3cnc4c(NCc5ccccc5)ncnc43)CC2)c(C)c1
N#Cc1ccc(CN2CCN(C(=O)CNC(=O)Cc3cccc4ccccc34)CC2)cc1
O=C(OCCOc1cccc(Cl)c1)c1cc(S(=O)(=O)N2CCCCC2)ccc1N1CCOCC1
CSc1ncccc1C(=O)OCC(=O)Nc1ccc(C)c(S(=O)(=O)N2CCOCC2)c1
Nc1ccc(S(=O)(=O)c2ccc(N3CCOCC3)c(N)c2)cc1
